# Molecular target: Rho-associated protein kinase 2 (Homo sapiens) (UniProt O75116)
# Details: at 1 µM
# Sequence of Rho-associated protein kinase 2 (Homo sapiens) (O75116 whole entry, looked up): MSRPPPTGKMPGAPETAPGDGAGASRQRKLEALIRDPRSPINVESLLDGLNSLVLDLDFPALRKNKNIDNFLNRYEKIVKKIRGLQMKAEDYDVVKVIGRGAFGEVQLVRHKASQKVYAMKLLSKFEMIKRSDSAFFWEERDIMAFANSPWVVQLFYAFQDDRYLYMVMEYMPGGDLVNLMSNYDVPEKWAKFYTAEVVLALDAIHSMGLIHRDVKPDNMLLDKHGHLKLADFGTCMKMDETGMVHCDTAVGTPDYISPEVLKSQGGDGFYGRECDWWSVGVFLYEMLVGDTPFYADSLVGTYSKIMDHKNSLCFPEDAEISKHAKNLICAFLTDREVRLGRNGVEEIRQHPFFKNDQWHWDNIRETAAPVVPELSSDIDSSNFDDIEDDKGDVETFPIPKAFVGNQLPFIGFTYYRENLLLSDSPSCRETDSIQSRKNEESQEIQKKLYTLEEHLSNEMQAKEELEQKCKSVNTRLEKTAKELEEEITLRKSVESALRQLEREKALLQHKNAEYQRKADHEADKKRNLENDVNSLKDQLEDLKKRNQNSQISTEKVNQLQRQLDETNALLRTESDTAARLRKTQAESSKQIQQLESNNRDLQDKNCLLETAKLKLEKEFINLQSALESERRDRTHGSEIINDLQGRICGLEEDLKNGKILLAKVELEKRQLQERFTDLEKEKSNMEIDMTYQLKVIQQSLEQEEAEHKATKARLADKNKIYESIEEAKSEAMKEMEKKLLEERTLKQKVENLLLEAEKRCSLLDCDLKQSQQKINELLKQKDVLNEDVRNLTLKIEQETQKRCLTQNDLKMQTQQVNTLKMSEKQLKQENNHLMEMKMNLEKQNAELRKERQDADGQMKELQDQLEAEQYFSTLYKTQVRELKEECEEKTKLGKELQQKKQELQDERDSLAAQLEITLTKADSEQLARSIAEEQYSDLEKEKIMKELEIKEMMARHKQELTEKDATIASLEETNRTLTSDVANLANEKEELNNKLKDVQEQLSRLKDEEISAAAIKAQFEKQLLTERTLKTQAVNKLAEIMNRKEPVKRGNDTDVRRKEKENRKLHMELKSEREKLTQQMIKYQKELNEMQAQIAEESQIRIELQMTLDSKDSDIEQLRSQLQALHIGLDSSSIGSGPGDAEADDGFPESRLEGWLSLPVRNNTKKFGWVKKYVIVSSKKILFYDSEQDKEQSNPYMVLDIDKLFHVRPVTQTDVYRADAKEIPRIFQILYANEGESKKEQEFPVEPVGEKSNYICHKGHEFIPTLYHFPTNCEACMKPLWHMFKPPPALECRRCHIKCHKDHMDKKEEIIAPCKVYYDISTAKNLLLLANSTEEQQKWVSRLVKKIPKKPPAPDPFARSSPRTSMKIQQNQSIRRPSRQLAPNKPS
row,Compound,residual activity
1,CCC(=O)Nc1ccc2ncnc(Nc3cccc(Br)c3)c2c1,89%
2,Cc1nc2cc3nc(-c4cccs4)cnc3cc2n1C,113%
3,O=C1c2ccccc2-[n+]2ccc3c([nH]c4ccccc43)c21,89%
4,Cc1ccc(S(=O)(=O)/C=C/C#N)cc1,89%
5,N#Cc1cnc2cnc(NCc3cccnc3)cc2c1Nc1ccc(F)c(Cl)c1,2%
6,CC(=O)O/N=C1\C(=C2\C(=O)Nc3cc(Br)ccc32)Nc2ccccc21,98%
7,CO[C@H]1C[C@@H]2CC[C@@H](C)[C@@](O)(O2)C(=O)C(=O)N2CCCC[C@H]2C(=O)O[C@H]([C@H](C)C[C@@H]2CC[C@@H](O)[C@H](OC)C2)CC(=O)[C@H](C)/C=C(\C)[C@@H](O)[C@@H](OC)C(=O)[C@H](C)C[C@H](C)/C=C/C=C/C=C/1C,99%
8,O=C1NC(=O)/C(=C/c2ccc3c(c2)OC(F)(F)O3)S1,113%
9,CCN(CC)CCCCN1c2ccccc2Oc2ccc(Cl)cc21,110%
10,O=C(Nc1cccc(Nc2cc(Nc3cccc(C(F)(F)F)c3)ncn2)c1)C1CC1,94%
11,Cc1ccc(NC2=CC(=O)c3sc(C)nc3C2=O)cc1,87%
12,COc1ccc(CNc2nc(N(CCO)CCO)nc3c2ncn3C(C)C)cc1,91%
13,Oc1ccc(-c2nc(-c3ccc(F)cc3)c(-c3ccncc3)[nH]2)cc1,95%
14,CC[n+]1c(/C=C/N(C)c2ccccc2)n(-c2ccccc2)c2ccc(-c3nc4ccccc4s3)cc21,103%
15,O=Nc1c(-c2c(O)[nH]c3ccccc23)[nH]c2ccccc12,85%
16,Nc1ccc2ncnc(NCCc3ccc(Oc4ccccc4)cc3)c2c1,110%
17,O=c1c2ccccc2[nH]c(=S)n1CCN1CCC(=C(c2ccc(F)cc2)c2ccc(F)cc2)CC1,109%
18,CC(C)n1cnc2c(NCc3ccccc3)nc(NCCCO)nc21,94%

row,Compound,residual activity
1,Cc1cc2ncc(-c3ccccc3)nc2cc1C,100%
2,O=c1cc(-c2cccc3c2Sc2ccccc2S3)oc(N2CCOCC2)c1,102%
3,Cc1nc(-c2ccccc2)c(-c2ccncc2)o1,106%
4,CNc1cc2c(Nc3cccc(Br)c3)ncnc2cn1,100%
5,Nc1n[nH]c2nnc(-c3c(-c4ccccc4)nn4ccccc34)cc12,84%
6,CC(=O)c1ccc(N2CCOCC2)cc1O,92%
7,Cc1cncc2cccc(S(=O)(=O)N3CCCN(C(=O)CN)C[C@H]3C)c12,1%
8,O=C1NC(=O)/C(=C\c2ccc3nccnc3c2)S1,95%
9,COc1cc2ncnc(Nc3ccc(O)c(Br)c3)c2cc1OC,39%
10,CCOc1cc2ncnc(Nc3cccc(Br)c3)c2cc1OCC,91%
11,Nc1cccc(-c2cc3c(Oc4cccc(O)c4)ncnc3[nH]2)c1,93%
12,Nc1nc(Nc2ccc(S(N)(=O)=O)cc2)nn1C(=S)Nc1c(F)cccc1F,0%
13,NC(=O)c1ccc2[nH]c(-c3ccc(Oc4ccc(Cl)cc4)cc3)nc2c1,83%
14,O=C1Nc2cc(Br)ccc2/C1=C1/Nc2ccccc2/C1=N\O,90%
15,Oc1ccc(Nc2nc(-c3ccc(Cl)cc3)cs2)cc1,100%
16,COc1cc2ncnc(Nc3ccc(Oc4ccccc4)cc3)c2cc1OC,104%
17,c1ccc(-c2n[nH]c3c2oc2ccccc23)cc1,97%

# Molecular target: Rho-associated protein kinase 2 (Homo sapiens) (UniProt O75116)
# Details: at 10 µM
row,Compound,residual activity
1,CCC(=O)Nc1ccc2ncnc(Nc3cccc(Br)c3)c2c1,88%
2,Cc1nc2cc3nc(-c4cccs4)cnc3cc2n1C,93%
3,O=C1c2ccccc2-[n+]2ccc3c([nH]c4ccccc43)c21,86%
4,Cc1ccc(S(=O)(=O)/C=C/C#N)cc1,93%
5,N#Cc1cnc2cnc(NCc3cccnc3)cc2c1Nc1ccc(F)c(Cl)c1,3%
6,CC(=O)O/N=C1\C(=C2\C(=O)Nc3cc(Br)ccc32)Nc2ccccc21,95%
7,CO[C@H]1C[C@@H]2CC[C@@H](C)[C@@](O)(O2)C(=O)C(=O)N2CCCC[C@H]2C(=O)O[C@H]([C@H](C)C[C@@H]2CC[C@@H](O)[C@H](OC)C2)CC(=O)[C@H](C)/C=C(\C)[C@@H](O)[C@@H](OC)C(=O)[C@H](C)C[C@H](C)/C=C/C=C/C=C/1C,92%
8,O=C1NC(=O)/C(=C/c2ccc3c(c2)OC(F)(F)O3)S1,89%
9,CCN(CC)CCCCN1c2ccccc2Oc2ccc(Cl)cc21,91%
10,O=C(Nc1cccc(Nc2cc(Nc3cccc(C(F)(F)F)c3)ncn2)c1)C1CC1,80%
11,Cc1ccc(NC2=CC(=O)c3sc(C)nc3C2=O)cc1,90%
12,COc1ccc(CNc2nc(N(CCO)CCO)nc3c2ncn3C(C)C)cc1,96%
13,Oc1ccc(-c2nc(-c3ccc(F)cc3)c(-c3ccncc3)[nH]2)cc1,36%
14,CC[n+]1c(/C=C/N(C)c2ccccc2)n(-c2ccccc2)c2ccc(-c3nc4ccccc4s3)cc21,93%
15,O=Nc1c(-c2c(O)[nH]c3ccccc23)[nH]c2ccccc12,82%
16,Nc1ccc2ncnc(NCCc3ccc(Oc4ccccc4)cc3)c2c1,94%
17,O=c1c2ccccc2[nH]c(=S)n1CCN1CCC(=C(c2ccc(F)cc2)c2ccc(F)cc2)CC1,86%
18,CC(C)n1cnc2c(NCc3ccccc3)nc(NCCCO)nc21,90%

row,Compound,residual activity
1,Cc1cc2ncc(-c3ccccc3)nc2cc1C,94%
2,O=c1cc(-c2cccc3c2Sc2ccccc2S3)oc(N2CCOCC2)c1,101%
3,Cc1nc(-c2ccccc2)c(-c2ccncc2)o1,76%
4,CNc1cc2c(Nc3cccc(Br)c3)ncnc2cn1,85%
5,Nc1n[nH]c2nnc(-c3c(-c4ccccc4)nn4ccccc34)cc12,90%
6,CC(=O)c1ccc(N2CCOCC2)cc1O,87%
7,Cc1cncc2cccc(S(=O)(=O)N3CCCN(C(=O)CN)C[C@H]3C)c12,-1%
8,O=C1NC(=O)/C(=C\c2ccc3nccnc3c2)S1,80%
9,COc1cc2ncnc(Nc3ccc(O)c(Br)c3)c2cc1OC,40%
10,CCOc1cc2ncnc(Nc3cccc(Br)c3)c2cc1OCC,70%
11,Nc1cccc(-c2cc3c(Oc4cccc(O)c4)ncnc3[nH]2)c1,87%
12,Nc1nc(Nc2ccc(S(N)(=O)=O)cc2)nn1C(=S)Nc1c(F)cccc1F,1%
13,NC(=O)c1ccc2[nH]c(-c3ccc(Oc4ccc(Cl)cc4)cc3)nc2c1,72%
14,O=C1Nc2cc(Br)ccc2/C1=C1/Nc2ccccc2/C1=N\O,93%
15,Oc1ccc(Nc2nc(-c3ccc(Cl)cc3)cs2)cc1,102%
16,COc1cc2ncnc(Nc3ccc(Oc4ccccc4)cc3)c2cc1OC,84%
17,c1ccc(-c2n[nH]c3c2oc2ccccc23)cc1,75%

# Reference: ChEMBL document CHEMBL2218924, “A broad activity screen in support of a chemogenomic map for kinase signalling research and drug discovery” (Biochem J, 2013)
